# Measurements published in PubChem BioAssay (NCI).
# About 79,000 compounds went through this panel and 15% of them were active in at least one assay; those are over-represented in the sample as a whole. Values without a mark were called inactive. The source made the active and inactive calls. Cut-off read from the data, not from the text of the source: active = growth inhibition above about 70%; inactive = the rest.
# Key:
# [1] = NCI Yeast Anticancer Drug Screen. Data for the mec2-1 strain (AID 157); settings: S. cerevisiae mec2-1 strain, stronger effect = higher value
# Summary of the method: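 Vehicle-treated cultures served as reference for growth inhibition of compound-exposed mec2-1 yeast.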
# [2] = NCI Yeast Anticancer Drug Screen. Data for the rad14 strain (AID 159);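 note: 0% = growth of vehicle-treated control cultures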; settings: S. cerevisiae rad14 strain growth inhibition, stronger effect = higher value
# Summary of the method: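 Inhibition of growth is reported for a repair-deficient yeast mutant following compound treatment, calculated relative to cultures that received vehicle.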
# [3] = NCI Yeast Anticancer Drug Screen. Data for the sgs1 mgt1 strain (AID 161);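 note: 0% = growth of cultures given vehicle only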; settings: S. cerevisiae sgs1 mgt1 strain, stronger effect = higher value
# Summary of the method: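 Mutant yeast exposed to compound; growth scored against vehicle-only wells.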
# [4] = NCI Yeast Anticancer Drug Screen. Data for the CLN2oe strain (AID 163);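 note: 0% = growth of vehicle-only control cultures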; settings: S. cerevisiae CLN2oe strain, stronger effect = higher value
# Summary of the method: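 Inhibition relative to vehicle-treated yeast is reported. Cells: strain with genetic alteration in cell-cycle control, grown with compound.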
# [5] = NCI Yeast Anticancer Drug Screen. Data for the cln2 rad14 strain (AID 165);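 note: 0% = growth equal to vehicle treated cultures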; settings: S. cerevisiae cln2 rad14 strain, stronger effect = higher value
# Summary of the method: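 Each compound was tested on cln2 rad14 yeast. Inhibition of growth was calculated against vehicle-exposed controls.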
# [6] = NCI Yeast Anticancer Drug Screen. Data for the bub3 strain (AID 167); settings: S. cerevisiae bub3 mutant strain, stronger effect = higher value
# Summary of the method: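 Mutant yeast screening strain plus compound; vehicle-treated cultures serve as the 0% inhibition reference.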
# [7] = NCI Yeast Anticancer Drug Screen. Data for the wt2 strain (AID 169); settings: S. cerevisiae wt2 strain growth inhibition, stronger effect = higher value
# Summary of the method: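 Inhibition of yeast growth was determined after compound treatment, normalised to controls receiving only vehicle.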
# [8] = NCI Yeast Anticancer Drug Screen. Data for the mlh1 strain (AID 171);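 note: 0% = growth of vehicle-treated control cultures of the same strain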; settings: S. cerevisiae mlh1 strain growth inhibition, stronger effect = higher value
# Summary of the method: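 Vehicle-normalised growth inhibition of a repair- or checkpoint-altered yeast strain following compound treatment.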
# [9] = NCI Yeast Anticancer Drug Screen. Data for the mlh1 rad18 strain (AID 175); settings: S. cerevisiae mlh1 rad18 strain growth inhibition, stronger effect = higher value
# Summary of the method: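 Vehicle-treated cultures served as the reference for growth inhibition in a yeast strain carrying DNA damage repair alterations exposed to each compound.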
# [10] = NCI Yeast Anticancer Drug Screen. Data for the rad18 strain (AID 177); settings: S. cerevisiae rad18 mutant growth inhibition, stronger effect = higher value
# Summary of the method: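 Test articles were incubated with altered yeast defective in DNA damage repair. Results are given as inhibition of growth versus vehicle.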
# [11] = NCI Yeast Anticancer Drug Screen. Data for the rad52 strain (AID 147);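 note: 0% = growth of vehicle-treated control cultures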; settings: S. cerevisiae rad52 mutant growth inhibition, stronger effect = higher value
# Summary of the method: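 Vehicle-treated cultures served as the reference for growth inhibition of compound-exposed yeast bearing a DNA repair mutation.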
# [12] = NCI Yeast Anticancer Drug Screen. Data for the wt1 strain (AID 149);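 note: 0% = growth of vehicle-treated wt1 cultures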; settings: S. cerevisiae wt1 strain (SPY 50644) growth inhibition, stronger effect = higher value
# Summary of the method: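 Each compound is tested on wt1 yeast and the loss of growth versus vehicle gives the inhibition value.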
# [13] = NCI Yeast Anticancer Drug Screen. Data for the rad50EPP+ strain (AID 151);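 note: 0% = growth of vehicle-treated control cultures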; settings: S. cerevisiae rad50 mutant strain, stronger effect = higher value
# Summary of the method: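 In this screen, rad50EPP+ yeast were exposed to compounds. Growth inhibition was scored against vehicle-treated controls.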
# [14] = NCI Yeast Anticancer Drug Screen. Data for the mgt1 strain (AID 153); settings: S. cerevisiae mgt1 mutant growth inhibition, stronger effect = higher value
# Summary of the method: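 mgt1 strain exposed; growth vs vehicle control recorded as inhibition.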
# [15] = NCI Yeast Anticancer Drug Screen. Data for the rad50 strain (AID 155);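 note: 0% = growth of vehicle-only cultures of the same strain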; settings: S. cerevisiae rad50 strain growth inhibition, stronger effect = higher value
# Summary of the method: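 Vehicle-treated cultures provide the reference for the growth inhibition reported for compound-exposed, repair-deficient yeast.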
# [16] = at 5.0 µM (retest, dose inferred, filed as 0.5)
# [17] = at 50.0 µM (retest, dose inferred, filed as 5.0)
smiles,measurement,setting,value
CSC1=NNC(SC)=NN1,growth inhibition,[1]; [16],44%
same,growth inhibition,[1]; at 11.0 µM,15%
same,growth inhibition,[1]; at 33.0 µM,89% (active)
same,growth inhibition,[1]; [17],41%
same,growth inhibition,[1]; at 50.0 µM,44.4%
same,growth inhibition,[1]; at 100.0 µM,99% (active)
same,growth inhibition,[2]; at 1.2 µM,-16%
same,growth inhibition,[2]; at 3.7 µM,-4%
same,growth inhibition,[2]; at 11.0 µM,36%
same,growth inhibition,[2]; at 33.0 µM,87% (active)
same,growth inhibition,[2]; at 100.0 µM,98% (active)
same,growth inhibition,[3]; [16],-1%
same,growth inhibition,[3]; [17],100% (active)
same,growth inhibition,[3]; at 50.0 µM,58.5%
same,growth inhibition,[4]; at 1.2 µM,-8%
same,growth inhibition,[4]; at 3.7 µM,17%
same,growth inhibition,[4]; at 11.0 µM,15%
same,growth inhibition,[4]; at 33.0 µM,46%
same,growth inhibition,[4]; at 100.0 µM,99% (active)
same,growth inhibition,[5]; [16],61%
same,growth inhibition,[5]; [17],99% (active)
same,growth inhibition,[5]; at 50.0 µM,30.9%
same,growth inhibition,[6]; at 1.2 µM,-12%
same,growth inhibition,[6]; at 3.7 µM,6%
same,growth inhibition,[6]; [16],45%
same,growth inhibition,[6]; at 11.0 µM,54%
same,growth inhibition,[6]; at 33.0 µM,89% (active)
same,growth inhibition,[6]; [17],99% (active)
same,growth inhibition,[6]; at 50.0 µM,68.8%
same,growth inhibition,[6]; at 100.0 µM,99% (active)
same,growth inhibition,[7]; at 1.2 µM,-2%
same,growth inhibition,[7]; at 3.7 µM,1%
same,growth inhibition,[7]; at 11.0 µM,4%
same,growth inhibition,[7]; at 33.0 µM,61%
same,growth inhibition,[7]; at 100.0 µM,99% (active)
same,growth inhibition,[8]; at 1.2 µM,-3%
same,growth inhibition,[8]; at 3.7 µM,17%
same,growth inhibition,[8]; at 11.0 µM,20%
same,growth inhibition,[8]; at 33.0 µM,62%
same,growth inhibition,[8]; at 100.0 µM,98% (active)
same,growth inhibition,[9]; [16],44%
same,growth inhibition,[9]; [17],35%
same,growth inhibition,[9]; at 50.0 µM,39.4%
same,growth inhibition,[10]; at 1.2 µM,4%
same,growth inhibition,[10]; at 3.7 µM,13%
same,growth inhibition,[10]; at 11.0 µM,60%
same,growth inhibition,[10]; at 33.0 µM,93% (active)
same,growth inhibition,[10]; at 100.0 µM,98% (active)
C=CC(C)(O)CCC1C(=C)C(O)CC2C(C)(C)CCCC12C (stereo unspecified),growth inhibition,[11]; at 1.2 µM,27%
same,growth inhibition,[11]; at 3.7 µM,26%
same,growth inhibition,[11]; at 11.0 µM,27%
same,growth inhibition,[11]; at 33.0 µM,54%
same,growth inhibition,[11]; at 100.0 µM,72% (active)
same,growth inhibition,[12]; at 1.2 µM,-26%
same,growth inhibition,[12]; at 3.7 µM,-10%
same,growth inhibition,[12]; at 11.0 µM,-17%
same,growth inhibition,[12]; at 33.0 µM,-11%
same,growth inhibition,[12]; at 100.0 µM,69%
same,growth inhibition,[13]; at 1.2 µM,4%
same,growth inhibition,[13]; at 3.7 µM,-6%
same,growth inhibition,[13]; at 11.0 µM,12%
same,growth inhibition,[13]; at 33.0 µM,0%
same,growth inhibition,[13]; at 100.0 µM,-40%
same,growth inhibition,[14]; at 1.2 µM,-4%
same,growth inhibition,[14]; at 3.7 µM,-16%
same,growth inhibition,[14]; at 11.0 µM,-24%
same,growth inhibition,[14]; at 33.0 µM,14%
same,growth inhibition,[14]; at 100.0 µM,66%
same,growth inhibition,[15]; at 1.2 µM,15%
same,growth inhibition,[15]; at 3.7 µM,19%
same,growth inhibition,[15]; [16],36%
same,growth inhibition,[15]; at 11.0 µM,19%
same,growth inhibition,[15]; at 33.0 µM,61%
same,growth inhibition,[15]; [17],43%
same,growth inhibition,[15]; at 50.0 µM,63.6%
same,growth inhibition,[15]; at 100.0 µM,84% (active)
same,growth inhibition,[1]; at 1.2 µM,-3%
same,growth inhibition,[1]; at 3.7 µM,9%
same,growth inhibition,[1]; [16],48%
same,growth inhibition,[1]; at 11.0 µM,-10%
same,growth inhibition,[1]; at 33.0 µM,4%
same,growth inhibition,[1]; [17],52%
same,growth inhibition,[1]; at 50.0 µM,44.5%
same,growth inhibition,[1]; at 100.0 µM,50%
same,growth inhibition,[2]; at 1.2 µM,-7%
same,growth inhibition,[2]; at 3.7 µM,-20%
same,growth inhibition,[2]; at 11.0 µM,-18%
same,growth inhibition,[2]; at 33.0 µM,40%
same,growth inhibition,[2]; at 100.0 µM,80% (active)
same,growth inhibition,[3]; [16],-23%
same,growth inhibition,[3]; [17],81% (active)
same,growth inhibition,[3]; at 50.0 µM,80.5% (active)
same,growth inhibition,[4]; at 1.2 µM,-8%
same,growth inhibition,[4]; at 3.7 µM,-34%
same,growth inhibition,[4]; at 11.0 µM,-8%
same,growth inhibition,[4]; at 33.0 µM,-16%
same,growth inhibition,[4]; at 100.0 µM,28%
same,growth inhibition,[5]; [16],50%
same,growth inhibition,[5]; [17],66%
same,growth inhibition,[5]; at 50.0 µM,16.7%
same,growth inhibition,[6]; at 1.2 µM,-4%
same,growth inhibition,[6]; at 3.7 µM,7%
same,growth inhibition,[6]; [16],19%
same,growth inhibition,[6]; at 11.0 µM,1%
same,growth inhibition,[6]; at 33.0 µM,31%
same,growth inhibition,[6]; [17],80% (active)
same,growth inhibition,[6]; at 50.0 µM,73% (active)
same,growth inhibition,[6]; at 100.0 µM,69%
same,growth inhibition,[7]; at 1.2 µM,-2%
same,growth inhibition,[7]; at 3.7 µM,-12%
same,growth inhibition,[7]; at 11.0 µM,-13%
same,growth inhibition,[7]; at 33.0 µM,28%
same,growth inhibition,[7]; at 100.0 µM,69%
same,growth inhibition,[8]; at 1.2 µM,-4%
same,growth inhibition,[8]; at 3.7 µM,-12%
same,growth inhibition,[8]; at 11.0 µM,-17%
same,growth inhibition,[8]; at 33.0 µM,9%
same,growth inhibition,[8]; at 100.0 µM,42%
same,growth inhibition,[9]; [16],23%
same,growth inhibition,[9]; [17],45%
same,growth inhibition,[9]; at 50.0 µM,63.9%
same,growth inhibition,[10]; at 1.2 µM,-14%
same,growth inhibition,[10]; at 3.7 µM,-19%
same,growth inhibition,[10]; at 11.0 µM,-15%
same,growth inhibition,[10]; at 33.0 µM,49%
same,growth inhibition,[10]; at 100.0 µM,80% (active)
